In PubChem BioAssay:
Calls of active or inactive are those of the source. Unless noted, no rule for the calls is given here.

Legend:
[1] = HepG2 liver cancer cell viability effects, profiling panel, resazurin fluorescence, 24 h, PK04 Diversity Set (AID 1172); settings: higher = more signal; also: test concentration not given here
[2] = basal S. cerevisiae growth modulation, no modifier, primary screen, OD600, strain BY4716, 24 h, basal condition (AID 1173); settings: OD600, 24 h, higher = more signal, called active from +8 up or from −8 down
[3] = MM1S myeloma cell viability, profiling panel, resazurin fluorescence, basal, 24 h, PK04 Diversity Set (AID 1174); settings: higher = more signal, called active from +8 up or from −8 down;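 also: MM1S multiple myeloma cell line; test concentration not given here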
[4] = target: Dihydroorotate dehydrogenase (quinone), mitochondrial (Plasmodium falciparum (isolate 3D7)) (UniProt Q08210); test: PfDHODH enzyme inhibitors, primary screen, biochemical, C-terminal His tag, absorbance 600 nm (AID 1175); settings: DCIP absorbance 600 nm, higher = more signal, called active from +8 up or from −8 down;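 also: recombinant parasite enzyme with a five histidine tag at its C terminus; test concentration not given here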
Sequence of Dihydroorotate dehydrogenase (quinone), mitochondrial (Plasmodium falciparum (isolate 3D7)) (Q08210 whole entry, looked up): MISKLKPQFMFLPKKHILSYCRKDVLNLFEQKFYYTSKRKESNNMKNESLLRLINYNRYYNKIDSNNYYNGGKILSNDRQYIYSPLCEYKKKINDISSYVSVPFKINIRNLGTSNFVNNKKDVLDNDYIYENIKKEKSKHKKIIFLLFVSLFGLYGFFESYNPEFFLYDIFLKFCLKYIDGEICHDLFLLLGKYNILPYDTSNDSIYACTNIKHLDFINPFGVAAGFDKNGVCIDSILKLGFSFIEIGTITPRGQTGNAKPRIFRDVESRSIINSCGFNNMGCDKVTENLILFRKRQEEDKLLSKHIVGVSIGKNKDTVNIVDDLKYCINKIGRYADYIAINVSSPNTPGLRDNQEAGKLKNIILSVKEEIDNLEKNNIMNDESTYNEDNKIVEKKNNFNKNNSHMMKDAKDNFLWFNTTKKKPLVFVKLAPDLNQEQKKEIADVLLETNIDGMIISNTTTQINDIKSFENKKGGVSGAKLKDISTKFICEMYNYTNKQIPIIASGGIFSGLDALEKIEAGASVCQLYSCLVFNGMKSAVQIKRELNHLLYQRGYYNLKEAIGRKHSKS

[5] = P. aeruginosa biofilm formation inhibitors, primary screen, strain PAO1, LB-PBS medium, absorbance 600 nm (AID 1176); also: test concentration not given here; settings: P. aeruginosa PAO1 growth/biofilm, A600, 12 h; higher = more signal
[6] = S. cerevisiae RM11-1a growth modifiers, primary screen, strain RM11-1a, OD600, basal, 24 h (AID 1177); settings: OD600, 24 h, higher = more signal, called active from +8 up or from −8 down;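 also: cultures grown under basal conditions with no added stressor; test concentration not given here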
[7] = E. coli acrAB mutant growth effects, primary screen, E. coli filamentation inducers, strain DRC39, OD650, 24 h (AID 1178); settings: higher = more signal, called active from +8 up or from −8 down;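 also: growth measured as culture turbidity by optical density at 650 nm; test concentration not given here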
[8] = E. coli acrAB mutant growth effects, primary screen, E. coli filamentation inducers, strain DRC39, OD650, 48 h (AID 1179);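 also: screen aims at cell division blockers that make cells filament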; settings: E. coli DRC39 delta-acrAB growth, higher = more signal, called active from +8 up or from −8 down
[9] = RPMI8226 myeloma cell viability, profiling panel, resazurin fluorescence, basal, 24 h, PK04 Diversity Set (AID 1180); settings: higher = more signal;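 also: RPMI8826 multiple myeloma cell line at 5000 cells per well; test concentration not given here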
[10] = target: E3 ubiquitin-protein ligase XIAP (Homo sapiens) (UniProt P98170); test: XIAP binders, primary screen, biophysical, small-molecule microarray, fluorescence 635 nm (AID 1181); settings: small-molecule microarray binding, higher = more signal;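 also: score merges 667 nm emission and signal to noise over triplicate slides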
Sequence of E3 ubiquitin-protein ligase XIAP (Homo sapiens) (P98170 whole entry, looked up): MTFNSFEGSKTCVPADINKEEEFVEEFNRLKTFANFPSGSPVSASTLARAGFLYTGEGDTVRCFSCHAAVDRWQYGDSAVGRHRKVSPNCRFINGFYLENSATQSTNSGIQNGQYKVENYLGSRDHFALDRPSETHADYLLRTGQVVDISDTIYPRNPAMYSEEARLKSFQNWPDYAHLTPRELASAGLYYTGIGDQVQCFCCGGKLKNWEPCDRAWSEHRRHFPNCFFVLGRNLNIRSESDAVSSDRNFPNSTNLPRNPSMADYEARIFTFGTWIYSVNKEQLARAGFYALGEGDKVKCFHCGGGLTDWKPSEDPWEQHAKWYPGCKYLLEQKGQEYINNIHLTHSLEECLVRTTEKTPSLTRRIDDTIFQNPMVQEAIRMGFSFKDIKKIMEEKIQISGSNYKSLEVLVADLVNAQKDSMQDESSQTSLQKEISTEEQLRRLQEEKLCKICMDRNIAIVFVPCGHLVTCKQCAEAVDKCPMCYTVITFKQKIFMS

| SMILES | z-score [1] | z-score [2] | z-score [3] | composite z-score [4] | z-score [5] | z-score [6] | z-score [7] | z-score [8] | z-score [9] | composite z-score [10] |
| --- | --- | --- | --- | --- | --- | --- | --- | --- | --- | --- |
| CN(C)CCCC[C@@H]1NC(=O)[C@H]2C[C@@H](C(=O)NCc3ccc(F)cc3)[C@@H](c3ccc(O)cc3)N2C1=O | 0.222 | -0.549 (inactive) | 0.766 (inactive) | -1.54 (inactive) | -0.832 (inactive) | -0.649 (inactive) | 0.11 (inactive) | 0.182 (inactive) | 0.382 | 0.207 |
| O=C1O[C@H](c2ccccc2)[C@H](c2ccccc2)N2[C@H]1[C@@H](C(=O)NC[C@H](O)c1ccccc1)[C@]1(C(=O)Nc3ccc(C#CCCO)cc31)[C@H]2c1ccccc1OCCO | 1.19 | 0.904 (inactive) | -1.12 (inactive) | -0.532 (inactive) | 0.517 (inactive) | 1.48 (inactive) | 0.439 (inactive) | -0.467 (inactive) | -0.591 | -0.209 |
| CC1CC/C=C\[C@H]2OC34C=CCN(CCN5CCOCC5)C(=O)[C@H]3N(CCCCCCO)C(=O)[C@@H]4C2C(=O)O1 (stereo not given in full) | -0.655 | -0.195 (inactive) | -0.513 (inactive) | 0.85 (inactive) | -0.717 (inactive) | 0.615 (inactive) | 0.125 (inactive) | 0.602 (inactive) | 0.761 | 0.288 |
| CN1C(=O)C2C(C1=O)C1C=C(c3ccc(CO)cc3)C2C(c2cccs2)N1C (stereo not given) | -0.584 | -1.59 (inactive) | -0.446 (inactive) | -1.46 (inactive) | -2.71 (inactive) | -0.0654 (inactive) | 0.596 (inactive) | 0.346 (inactive) | 0.343 | -0.444 |
| COC(=O)[C@@]1(Cc2ccc(F)cc2)[C@H]2c3cc(C(=O)N(C)C)n(CCN4CCOCC4)c3C[C@H]2CN1C(=O)c1ccccc1 | 0.255 | 1.22 (inactive) | -0.663 (inactive) | -0.521 (inactive) | 0.0818 (inactive) | 0.7 (inactive) | 0.187 (inactive) | -0.957 (inactive) | 0.874 | 0.138 |
| COc1ccc(C(O)C2C=CC3C(=O)N(C)C(=O)C3N2Nc2ccc([N+](=O)[O-])cc2[N+](=O)[O-])cc1OCc1ccccc1 (stereo not given) | -0.448 | 0.944 (inactive) | -1.27 (inactive) | 0.37 (inactive) | -0.0067 (inactive) | 0.371 (inactive) | -0.98 (inactive) | -0.383 (inactive) | -1.39 | 0.165 |
| CCOC(=O)C1=C(C(=O)OCC)N(S(=O)(=O)CC[Si](C)(C)C)[C@H](c2ccccc2)CC1 | 0.95 | 1.77 (inactive) | -2.4 (inactive) | -0.493 (inactive) | 0.201 (inactive) | 1.73 (inactive) | -0.203 (inactive) | -0.238 (inactive) | -4.03 | -0.127 |
| CCCCN1CC=CC23O[C@@H]4/C=C\CCC(C)OC(=O)C4[C@H]2C(=O)N(C(C)CO)[C@@H]3C1=O (stereo not given in full) | 0.0172 | -0.0298 (inactive) | -0.289 (inactive) | -0.216 (inactive) | 0.301 (inactive) | 0.549 (inactive) | 0.659 (inactive) | 0.606 (inactive) | -0.175 | 0.0785 |
| CCCC[C@@H]1C[C@H]1[C@@H](NC(=O)c1ccc(C(F)(F)F)cc1)c1ccc(C(=O)OC)cc1 | 1.51 | 0.146 (inactive) | 0.444 (inactive) | -0.0667 (inactive) | 1.02 (inactive) | 1.02 (inactive) | 0.909 (inactive) | 0.787 (inactive) | 0.971 | 0.209 |
| C=C(CC1([C@@H](NP(=O)(c2ccccc2)c2ccccc2)[C@H]2C[C@@H]2CCN(C(=O)OCC)S(=O)(=O)c2ccc(C)cc2)CC1)c1ccccc1 | 0.716 | 1.97 (inactive) | -1.59 (inactive) | 0.0407 (inactive) | 0.687 (inactive) | 1.52 (inactive) | 0.104 (inactive) | -0.194 (inactive) | -1.05 | 0.303 |
| COC(=O)[C@@]1(Cc2ccccc2CN=[N+]=[N-])COC(c2ccc(OCCCO)cc2)=N1 | -0.639 | -5.02 (inactive) | -1.75 (inactive) | 0.37 (inactive) | 1.07 (inactive) | 0.593 (inactive) | 0.544 (inactive) | -0.74 (inactive) | -0.39 | -0.0582 |
| CC(=O)c1ccc(C(O)C2C=CC3C(=O)NC(=O)C3N2Nc2ccc(Cl)cc2Cl)cc1 (stereo not given) | -1.16 | -2.33 (inactive) | -1.35 (inactive) | 1.16 (inactive) | 0.835 (inactive) | 1.39 (inactive) | 0.385 (inactive) | -1.48 (inactive) | -1.8 | -0.0421 |
| CC(C)C[C@@H]1NC(=O)C([C@@H](C)OCc2ccccc2)NC(=O)[C@@]23C(=O)N[C@@H](Cc4ccccc4)C2[C@H](C)[C@@]2(C)O[C@H]2C3/C=C/CC/C=C/CNC1=O (stereo not given in full) | 0.536 | -1.78 (inactive) | -0.0218 (inactive) | -0.485 (inactive) | 0.261 (inactive) | -0.435 (inactive) | 1.64 (inactive) | 0.212 (inactive) | -0.417 | -0.144 |
| CCCCC=C[C@@H](NC(=O)c1ccc(C(F)(F)F)cc1)c1ccccc1 | 1.64 | -0.118 (inactive) | 0.423 (inactive) | -0.101 (inactive) | -0.222 (inactive) | 0.562 (inactive) | -0.244 (inactive) | 0.291 (inactive) | 1.1 | 0.0699 |
| CCc1cccc(NC(=O)O[C@H]2[C@H](OC(=O)Nc3ccc4c(c3)OCO4)[C@H](OC(=O)Nc3ccc4c(c3)OCO4)[C@@H](OC)O[C@@H]2CO)c1 | -0.585 | 0.613 (inactive) | -1.44 (inactive) | -1.12 (inactive) | 0.317 (inactive) | 1.97 (inactive) | 1.65 (inactive) | 0.853 (inactive) | -1.47 | -0.184 |
| COc1cc(OC)c(C(O)C2C=CC3C(=O)N(c4ccccc4)C(=O)C3N2Nc2ccccc2F)cc1Br (stereo not given) | -0.384 | -1.22 (inactive) | -0.898 (inactive) | -0.92 (inactive) | 1.32 (inactive) | 0.298 (inactive) | -0.529 (inactive) | -0.595 (inactive) | -2.08 | 0.0245 |
| O=C1O[C@@H](c2ccccc2)[C@@H](c2ccccc2)N2[C@@H](c3ccc(OCCO)cc3)[C@]3(C(=O)Nc4ccc(C#CCCO)cc43)[C@@H](C(=O)Nc3nc4ccccc4s3)[C@H]12 | 1.44 | 0.799 (inactive) | 1 (inactive) | -0.812 (inactive) | 0.89 (inactive) | 0.25 (inactive) | 0.042 (inactive) | -0.366 (inactive) | 1.51 | 0.0225 |
| CCOC(=O)C[C@H]1[C@H](OC(=O)Cc2ccc3c(c2)OCO3)[C@@H](NC(=O)c2ccccc2)c2cc(OCCCO)ccc2N1C(=O)Cc1ccc(OC)cc1 | -0.0111 | -0.644 (inactive) | -0.234 (inactive) | -1.37 (inactive) | 0.407 (inactive) | -1.86 (inactive) | 1.68 (inactive) | 2.05 (inactive) | 0.636 | -0.162 |
| CCOC(=O)C[C@H]1[C@H](OC(=O)c2ccc(C(=O)c3ccccc3)cc2)[C@@H](NC(=O)c2ccc3ccccc3c2)c2cc(OCCCO)ccc2N1C(=O)c1ccc2ccccc2n1 | 0.213 | -0.628 (inactive) | 0.64 (inactive) | 0.824 (inactive) | -0.595 (inactive) | 0.351 (inactive) | 0.571 (inactive) | 0.534 (inactive) | 0.395 | -0.0726 |
| CCOC(=O)C1=CC[C@@H](c2ccc(F)cc2)N(S(=O)(=O)c2ccc(C)cc2)[C@H]1c1ccc([N+](=O)[O-])cc1 | 1.09 | 1.18 (inactive) | 0.0003 (inactive) | -0.554 (inactive) | 0.0362 (inactive) | 0.248 (inactive) | 0.253 (inactive) | 0.321 (inactive) | -0.678 | 0.0077 |
| [N-]=[N+]=NCc1ccccc1[C@H]1OC(c2ccc(OCCCO)cc2)=N[C@@]1(Cc1ccccc1)C(=O)N1CCOCC1 | 1.35 | -2.25 (inactive) | -0.0295 (inactive) | 0.222 (inactive) | 0.841 (inactive) | 0.176 (inactive) | -0.0844 (inactive) | -1 (inactive) | 0.349 | 0.0578 |
| C=CCC(OC(C)=O)[C@@H]1[C@@H](N(Cc2ccc(-c3cccc(C(F)(F)F)c3)o2)C(=O)Cc2ccc(F)cc2)c2cc(OCCCO)ccc2N1C(=O)c1ccc2ccccc2n1 (stereo not given in full) | 0.286 | 0.441 (inactive) | 0.229 (inactive) | -0.235 (inactive) | 0.927 (inactive) | -0.116 (inactive) | -0.36 (inactive) | -0.15 (inactive) | -0.128 | 0.0454 |
| CC(C)C(=C=CC[C@@H](O)c1ccccc1OCCO)C[C@@H](O)c1cc(Cl)cc(Cl)c1O | -0.563 | -4.12 (inactive) | -1.35 (inactive) | -2.32 (inactive) | 0.354 (inactive) | 0.184 (inactive) | -0.501 (inactive) | -0.796 (inactive) | -0.932 | -0.232 |
